# Data: ChEMBL document CHEMBL1157539, “Thousands of chemical starting points for antimalarial lead identification” (Nature, 2010)
# Key:
# Format in all cases: functional
# Plasmodium falciparum [1] = experiment: GSK_TCMDC: Inhibition of Plasmodium falciparum 3D7 in whole red blood cells, using parasite LDH activity as an index of growth. Test compounds present at 2uM
# Plasmodium falciparum [2] = experiment: GSK_TCMDC: Inhibition of Plasmodium falciparum Dd2 in whole red blood cells, using parasite LDH activity as an index of growth. Test compounds present at 2uM
# HepG2 = experiment: GSK_TCMDC: Percent inhibition of human HepG2 cell line. Test compounds present at 10uM.
Compound,Inhibition (Plasmodium falciparum [1]) [%],Inhibition (Plasmodium falciparum [2]) [%],Inhibition (HepG2) [%]
Cc1cccc2nc(-c3cccc(-c4cccc(CN5CCC(CO)CC5)c4)c3)[nH]c12.O=C(O)C(F)(F)F,100,90,4
COc1ccc2nccc([C@@H](O)CN3CCC(NC(=O)Cc4cc5ccccc5s4)CC3)c2c1,92,42,16
Br.Nc1ccc(-c2csc(Nc3ccncc3)n2)cc1,95,50,12
CCCCCCN(CCCCCC)CC(O)c1c(OC)ccc2ccccc12.Cl (centres undefined),100,100,18
Clc1ccc(-c2nc3cc(-c4ccc5nc(-c6ccc(Cl)cc6)[nH]c5c4)ccc3[nH]2)cc1,100,99,59
Cc1cc(C(=O)Nc2ccc3c(c2)CCN3C2CCN(Cc3ccc(O)cc3)C2)no1 (centres undefined),95,86,3
Oc1ccc(Cl)cc1CN1CCCC(COC(c2ccc(F)cc2)c2ccc(F)cc2)C1 (centres undefined),98,100,20
Cc1ccc(CNC(=O)[C@H](Cc2ccccc2)Nc2cc(C)nc(Nc3ccccc3)n2)cc1.O=C(O)C(F)(F)F,100,91,16
Cc1cc(NC(=O)c2sc3ccccc3c2O)no1,96,25,6
CCc1cn(CCOC)c2ccc(C(=O)N[C@@H](Cc3ccccc3)[C@H](O)CNC(C)(C)CCCC(C)C)cc12.O=CO,98,98,35
O=C(/C=C/c1ccc(I)cc1)NCCCCCN1CCC(c2c[nH]c3ccccc23)CC1,95,2,43
Nc1nc(Nc2cccc(Cl)c2)ncc1C(=O)NCc1ccncc1,98,29,3
CCN1C(c2ccc(Cl)cc2)C(CNCc2ccccc2O)CC1(C)CO (centres undefined),99,99,47
Cc1nc(-c2nc(NCc3ccc4c(c3)OCO4)ncc2-c2ccsc2)sc1C,97,77,7
COc1ccc2nccc([C@@H](O)CN3CCC(NCc4cc5c(F)ccc(F)c5[nH]4)CC3)c2n1.CS(=O)(=O)O,100,76,22
Cc1ccc(C2(C)CC(C)(C)N(C(=O)COc3ccc4ccccc4c3)c3ccccc32)cc1 (centres undefined),100,98,0
Cc1cccc(-c2ccc(NC(=O)Nc3ccc4nccc(N5CCN(C)CC5)c4c3)cc2C)n1.Cl,100,95,4
Cc1ccc(C(NC(=O)c2ccccc2)c2ccc3cccnc3c2O)cc1 (centres undefined),92,72,53
Cc1cc(N)c2cc(NC(=O)/C=C/c3ccccc3Cl)ccc2n1,100,98,81
C=CCOc1ccc(-c2c(C)[nH]c(C)c(Br)c2=O)cc1,98,96,5
Cc1onc(-c2ccccc2)c1-c1nc(NC2CCCC(C)C2)no1 (centres undefined),100,46,22
O=C(/C=C/c1ccc(Cl)c(Cl)c1)NCCCCCN1CCCC(CCCNC(=O)Nc2ccc(C(F)(F)F)cc2)C1 (centres undefined),100,48,58
CC(C)(C)c1cc([N+](=O)[O-])cc(C(=O)Nc2ccccc2C(F)(F)F)c1O,96,99,74
